Experimental findings from PubChem BioAssay (NCI) are described below.

This is part of a sample that, as a whole, favours compounds with a hit. Of some 83,000 tested, about 20% had one in any assay.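 How to read the values: 0–100, growth inhibition (40 = 60% inhibited); 0, no net growth; -100 to 0, cell death (-40 = 40% of starting cells died; -100 = all dead).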 The source made the active and inactive calls. How the source made its calls: active means growth percent below 10; inactive means the rest.

The subject of this assay is HL-60(TB) leukemia. In words: NCI-60 one-dose screen, 48 h (100 = growth as untreated, 0 = no growth, -100 = all killed). The settings on record: 10 µM unless noted.
For the compound `CCCNc1nc(N(C)O)nc(N(C)O)n1`, the growth is 3.47% (active). On to `CCCCCCCCCCCCCCC(C(=O)OCC)C(=O)OCC`, for which the growth is 104% (inactive).

As to `CC(C)C(=O)Nc1n[nH]c2cc(-c3cccc(NS(=O)(=O)C4CC4)c3)ccc12`, the growth is 64.3% (inactive). `COc1cccc(OC)c1Oc1c(-c2nc3ccccc3s2)c(C)nn1-c1ccccc1`: the growth was 81.8% (inactive). For `CCN(c1ccc(Cl)cc1)c1nc(-c2ccc([N+](=O)[O-])cc2)cs1`, the growth is 96.1% (inactive).

On to `Cc1cc(C)c2c(Nc3ncnc4c3sc3nc(C)cc(C)c34)n[nH]c2n1`, for which the growth is 99% (inactive). Turning to `C1CNC(C2=NCCN2)=N1`, the growth is 109% (inactive).

Turning to `Cn1cc(-c2ccc3c(Nc4cccc(NC(=O)Nc5cccc(F)c5)c4)ncnc3c2)cn1`, the growth is 74.1% (inactive). For `CCCCOc1c(N)cc(Cl)cc1C(=O)OCCN(CC)CC`, the growth is 51% (inactive). The figure for `CCNCCNc1cc(C2CCCCC2)c(C#N)c2nc3ccccc3n12` is -62.4% (active). In the case of `CC[C@H](C)[C@@H]1NC(=O)[C@H]([C@@H](C)O)NC(=O)C(Cc2ccccc2)NC(=O)[C@@H]2CCCN2C(=O)C(C(C)C)NC(=O)C(Cc2ccccc2)NC(=O)CNC(=O)[C@@H]2CCCN2C1=O` (stereo not given in full), the growth was 5.19% (active). With `Cc1ccc(/C=C(\C#N)c2cc3ccccc3n2C)cc1`, the growth was 4.45% (active). As to `COc1ccc(-c2cc(-c3ccc(Cl)cc3)c(C#N)c(=O)n2CCCCCC(=O)Nc2ccccc2N)cc1`, the growth was -14.5% (active). Turning to `COC1=C(OC)C(=O)C(SC/C=C(\C)CCCC(C)CCCC(C)CCCC(C)C)=CC1=O` (stereo not given), the growth is -36.3% (active).

For `COc1ccc(C(C(=O)O)c2ccc(OC)cc2)cc1`, the growth was 97.9% (inactive). On to `O=C(Nc1ccc(C2=NCCCN2)cc1)c1ccc(C(=O)Nc2ccc(C3=NCCCN3)cc2)nc1`, for which the growth is 79% (inactive). As for `CCOC(=O)c1c(C)nc2ccccc2c1/C=C/c1cccs1`, the growth is 87.3% (inactive). `O=C(O)c1cc2ccccc2cc1Nc1ccccc1`: the growth was 93.3% (inactive). Consider `COC1CC(OC(=O)c2ccc([N+](=O)[O-])cc2)C(COC(=O)c2ccc([N+](=O)[O-])cc2)O1` (stereo not given), for which the growth is 97% (inactive).

`COc1cc(-c2cc(/C=C3\C(=O)Nc4ccc(Cl)cc43)[nH]n2)cc(OC)c1OC`: the growth is -26% (active). The figure for `CCOC(=O)/C(O)=C(\C=N\C(=S)Nc1ccc(Cl)c(Cl)c1)C(=O)OCC` is 83.6% (inactive); for `COC(=O)c1cc(O)c2cc3c(cc2c1-c1cc(OC)c(OC)c(OC)c1)OCO3` it is 5.92% (active); for `CC(C)(C)C(=O)OCOP(=O)(OCOC(=O)C(C)(C)C)C1CCCN(OC(=O)c2ccccc2)C1=O` (stereo not given) it is 35.1% (inactive). Consider `CN(C)c1cnccn1`, for which the growth was 90.3% (inactive). `Cc1cc(C)c(S(=O)(=O)/N=c2/n(-c3ccccc3)nc3n2CCN3C2=NCCN2)c(C)c1`: the growth is 82.8% (inactive). With `COc1ccc(C2=C(Br)C(=O)c3nc(C)ccc3C2=O)cc1`, the growth is 66.2% (inactive). `CC(=O)C[n+]1ccc(C)cc1Sc1ccccc1C`: the growth is 109% (inactive). As for `NNc1ncnc2cccc(Cl)c12`, the growth is 99.9% (inactive). Consider `NC(=O)OCCO`, for which the growth was 106% (inactive). As to `C=C(C)[C@@H]1CC[C@]2(C(=O)N3CCN(C)CC3)CC[C@]3(C)[C@H](CC[C@@H]4[C@@]5(C)CC(CCCNC(C)=O)(CCCNC(C)=O)[C@H](OC(C)=O)C(C)(C)[C@@H]5CC[C@]43C)[C@@H]12`, the growth is 94% (inactive). The figure for `OC(c1ccccc1)c1nnc(SCc2ccccc2)n1Cc1ccccc1` (stereo not given) is 112% (inactive); for `C/C=C/C=N/NC(=S)Nc1ccccc1` it is 81.7% (inactive).

Consider `COc1ccc(/C=C(\C#N)n2nnc3cc(F)c(F)cc32)cc1`, for which the growth was 13.8% (inactive). The figure for `COc1ccc(Nc2ncccc2C(=O)NCc2cn(Cc3cc(OC)cc(OC)c3)nn2)cc1` is 91.6% (inactive); for `CC(C)CCC[C@@H](C)[C@H]1CC[C@H]2[C@@H](Nc3ccc(O)cc3)CCC[C@]12C` it is 39.2% (inactive).

For the compound `CC(C)NC(=O)N/C=C(\C#N)C(N)=O`, the growth was 137% (inactive). As for `CC(=O)Cc1cccnc1`, the growth was 82.4% (inactive). As for `O=S(=O)(NCCCNc1nccc(-c2c(-c3cccc(O)c3)nc3occn23)n1)c1ccc(Br)cc1`, the growth is 69.7% (inactive).

As for `Ic1ccc(OCCCCn2ccnc2)cc1`, the growth is 3.58% (active).

For the compound `Oc1ccc(Nc2ccc3ccccc3c2)cc1`, the growth is 54.9% (inactive).
